Laboratory results taken from PubChem BioAssay (EPA / NIEHS).
Activity calls are given as the source filed them. Rule for the calls: active = hit-call score of the fitted dose curve at least 0.9, where 1 is the maximum; inactive = score below 0.9.

Assays:
[1] = APR_HepG2_CellLoss_1hr: Apredica 1-hour HepG2 Assay for Cell Loss (AID 2282668); details: high-content imaging;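 note: curves fitted both ways against DMSO so gain or loss of cells counts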
How it was run: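 Cell number comes from high-content imaging of Hoechst-labelled nuclei in fixed HepG2 cells. Cells were exposed for 1 h to ten concentrations from 0.39 to 200 uM in 0.5% DMSO. Gain or loss was fitted against DMSO controls.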

[2] = APR_HepG2_MicrotubuleCSK_1hr: Apredica 1-hour HepG2 Assay for Microtubule CSK Stabilty (AID 2282669); details: HepG2 microtubule cytoskeleton imaging, actives raise or lower the signal
How it was run: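 Alpha-tubulin immunofluorescence, imaged by automated high-content microscopy with Hoechst nuclear segmentation, measured cytoskeletal change after 1 h dosing of HepG2 at 0.39–200 uM in 0.5% DMSO. Activity fitted in both directions relative to DMSO.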

[3] = APR_HepG2_NuclearSize_1hr: Apredica 1-hour HepG2 Assay for Nuclear Size (AID 2282670); details: high-content imaging, actives raise or lower the signal
How it was run: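 Nuclear size measured by high-content imaging of Hoechst 33342 nuclear stain after formaldehyde fixation; human HepG2 line exposed 1 hr to compounds at 0.39–200 uM in 0.5% DMSO, with bidirectional curve fitting relative to DMSO.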

[4] = APR_HepG2_P-H2AX_1hr: Apredica 1-hour HepG2 Assay for H2AX Phosphorylation (AID 2282673); details: high-content imaging, actives raise or lower the signal
How it was run: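 Phospho-H2A.x immunofluorescence (1:200, FITC secondary) plus Hoechst nuclear stain, quantified by high-content imaging in HepG2 after 1 hr compound exposure. Ten concentrations, 0.39 to 200 uM, in duplicate with 0.5% DMSO; fit both directions against DMSO.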

[5] = APR_HepG2_MitoMass_1hr: Apredica 1-hour HepG2 Assay for Mitochondrial Mass (AID 2282674); details: high-content imaging, actives raise or lower the signal
How it was run: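 Mitochondrial mass is taken from MitoTracker Red CMXRos (250 nM, 30 min, pre-fixation) fluorescence imaged at 20x in HepG2 cells. Exposure lasted 1 hr across ten concentrations, 0.39 to 200 uM, 0.5% DMSO; DMSO baseline, bidirectional fitting.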

[6] = APR_HepG2_CellCycleArrest_24hr: Apredica 24-hour HepG2 Assay for Cell Cycle Arrest (AID 2282905); details: imaging, actives raise or lower the signal;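 note: cell cycle arrest scored as ratio of 2N to 4N nuclear DNA content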
How it was run: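 Compounds (0.39 to 200 uM, final DMSO 0.5% v/v) are applied to HepG2 cells for 24 hours; cells are then fixed, permeabilized and nuclei labeled with Hoechst 33342. Automated imaging measures DNA content, and activity is fitted in both directions against DMSO.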

[7] = APR_HepG2_StressKinase_1hr: Apredica 1-hour HepG2 Assay for Stress Kinase (AID 2282906); details: HepG2 stress kinase (phospho-c-Jun) imaging, actives raise or lower the signal
How it was run: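 High-content imaging of phospho-c-Jun immunostaining (with Hoechst nuclear identification) after a 1 h exposure of HepG2 cells to 10 concentrations from 0.39 to 200 uM, final DMSO 0.5%. Fitted bidirectionally against DMSO.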

[8] = APR_HepG2_NuclearSize_24hr: Apredica 24-hour HepG2 Assay for Nuclear Size (AID 2282907); details: high-content imaging, actives raise or lower the signal
How it was run: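 Nuclear size is measured by fluorescence high-content imaging of Hoechst-labelled HepG2 nuclei after 24 hr of treatment (0.39–200 uM, 0.5% DMSO). Cells are fixed in 3.7% formaldehyde before staining, and DMSO serves as the baseline for bidirectional curve fitting.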

[9] = APR_HepG2_MicrotubuleCSK_24hr: Apredica 24-hour HepG2 Assay for Microtubule CSK Stabilty (AID 2282909); details: HepG2 microtubule cytoskeleton imaging, actives raise or lower the signal
How it was run: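 Compounds were applied to HepG2 cells for 24 hours across 0.39–200 uM in duplicate, with final DMSO at 0.5% v/v. Fixed, permeabilized cells were labeled for alpha-tubulin and nuclei, and tubulin fluorescence was quantified by imaging, fitted bidirectionally against DMSO.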

[10] = APR_HepG2_MitoticArrest_24hr: Apredica 24-hour HepG2 Assay for Mitotic Arrest (AID 2282910); details: high-content imaging, actives raise or lower the signal
How it was run: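 HepG2, 24 hr dosing, 0.39–200 uM, 0.5% DMSO final. Formaldehyde-fixed, Triton-permeabilised, anti-phospho-histone H3 plus Hoechst. ArrayScan imaging at 20x; bidirectional fit vs DMSO baseline.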

[11] = APR_HepG2_MitoMembPot_24hr: Apredica 24-hour HepG2 Assay for Mitochondrial Membrane Potential (AID 2282911); details: imaging, actives raise or lower the signal
How it was run: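 HepG2 cells exposed 24 h to 0.39–200 uM compounds in duplicate, 0.5% v/v DMSO final. MitoTracker Red CMXRos 250 nM loaded 30 min before formaldehyde fixation; high-content imaging at 20x, bidirectional fit versus DMSO.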

[12] = APR_HepG2_MitoMass_24hr: Apredica 24-hour HepG2 Assay for Mitochondrial Mass (AID 2282912); details: high-content imaging, actives raise or lower the signal
How it was run: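 After 24 hr of treatment at 0.39 to 200 uM, HepG2 cells take up 250 nM MitoTracker Red CMXRos for 30 min and are then fixed with 3.7% formaldehyde. Per-well images are quantified, and any change in either direction is scored against solvent.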

[13] = APR_HepG2_p53Act_24hr: Apredica 24-hour HepG2 Assay for p53 Activation (AID 2282913); details: high-content imaging, actives raise or lower the signal;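 note: p53 protein immunofluorescence averaged per cell in HepG2 with Hoechst nuclei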
How it was run: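 HepG2 cells exposed 24 h to compounds at 0.39–200 uM in duplicate, 0.5% v/v DMSO final; fixed, permeabilized, stained with anti-p53 antibody and Hoechst 33342; fluorescence imaging; bidirectional curve fit versus DMSO.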

[14] = APR_HepG2_CellCycleArrest_72hr: Apredica 72-hour HepG2 Assay for Cell Cycle Arrest (AID 2282914); details: high-content imaging, actives raise or lower the signal
How it was run: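 HepG2 cells exposed 72 h in duplicate to 0.39–200 uM compound, 0.5% DMSO final. Formaldehyde-fixed, Hoechst 33342-stained nuclei imaged at 20x, six fields per well; DNA content per valid cell quantified by cell-cycle image analysis, bidirectional fit versus DMSO.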

[15] = APR_HepG2_CellLoss_72hr: Apredica 72-hour HepG2 Assay for Cell Loss (AID 2282915); details: high-content imaging
How it was run: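 HepG2 cells exposed 72 h to compound at 0.39–200 uM (10 concentrations, duplicate) in 0.5% DMSO. Fixed with 3.7% formaldehyde and Hoechst 33342-stained. Imaged at 20x; nuclear count gives cell number, fitted bidirectionally versus DMSO.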

[16] = APR_HepG2_P-H2AX_72hr: Apredica 72-hour HepG2 Assay for H2AX Phosphorylation (AID 2282916); details: imaging, actives raise or lower the signal;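 note: phospho-histone H2A.x immunostain intensity per cell marking DNA damage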
How it was run: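 Human hepatoma HepG2 cells are dosed across ten concentrations (0.39 to 200 uM, 0.5% v/v DMSO) and incubated 72 hr. Phospho-histone H2A.x is then detected by antibody staining alongside c-Jun and Hoechst, and quantified by automated fluorescence imaging.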

[17] = APR_HepG2_MitoticArrest_1hr: Apredica 1-hour HepG2 Assay for Mitotic Arrest (AID 2282672); details: high-content imaging, actives raise or lower the signal
How it was run: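 Ten-point concentration series (0.39 to 200 uM, duplicates, 0.5% v/v DMSO) applied to human HepG2 liver cells for 1 hr. High-content imaging of phospho-histone H3 and Hoechst-stained nuclei after fixation and permeabilization; DMSO-normalised bidirectional fit.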

[18] = APR_HepG2_CellLoss_24hr: Apredica 24-hour HepG2 Assay for Cell Loss (AID 2282908); details: high-content imaging
How it was run: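 Nuclear count serves as the viability measure: treated cells are fixed, permeabilized and labelled with Hoechst 33342, and six images per well are analysed to identify valid nuclei. Doses span 0.39–200 uM, and activity in either direction is scored against DMSO.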

[19] = APR_HepG2_MitoMembPot_1hr: Apredica 1-hour HepG2 Assay for Mitochondrial Membrane Potential (AID 2282675); details: imaging, actives raise or lower the signal
How it was run: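 Mitochondrial membrane potential read as MitoTracker Red CMXRos intensity by automated imaging of fixed HepG2 cells. Dye at 250 nM for 30 min pre-fixation; compounds 0.39 to 200 uM for 1 hour, duplicate wells, 0.5% DMSO.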

[20] = APR_HepG2_CellCycleArrest_1hr: Apredica 1-hour HepG2 Assay for Cell Cycle Arrest (AID 2282666); details: high-content imaging, actives raise or lower the signal
How it was run: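 Cell cycle arrest scored from nuclear DNA content (Hoechst 33342) using high-content imaging of fixed HepG2 cells after 1 h treatment across 0.39–200 uM, in duplicate. Gain or loss fitted relative to 0.5% DMSO.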

Measured: AC50

C#CCOC(=O)[C@@H](C)Oc1ccc(Oc2ncc(Cl)cc2F)cc1
not listed: [17] | [18] | [19] | [20]
inactive: all other assays above

CCC(C)OC(=O)N1CCCCC1CCO (configuration not stated)
not listed: [7] | [14] | [19] | [20]
inactive: all other assays above

Cc1nn(C)c(Oc2ccccc2)c1C=NOCc1ccc(C(=O)OC(C)(C)C)cc1
active: [6] 29.9 µM | [15] 19.8 µM
not listed: [7] | [14] | [17] | [18] | [20]
inactive: all other assays above

CCCN(CCC)C(=O)SCC
not listed: [7] | [17] | [20]
inactive: all other assays above

C=CCOC(Cn1ccnc1)c1ccc(Cl)cc1Cl (configuration not stated)
active: [15] 78.2 µM
not listed: [7] | [17] | [18] | [19]
inactive: all other assays above

COC(=O)c1ccc(I)cc1S(=O)(=O)NC(=O)Nc1nc(C)nc(OC)n1
not listed: [7] | [14] | [17] | [18] | [19]
inactive: all other assays above

S=C([S-])NCCNC(=S)[S-].[Mn+2]
active: [15] 11.5 µM
not listed: [13] | [14] | [17] | [19] | [20]
inactive: all other assays above

COC(=O)c1ccccc1C(=O)O
not listed: [7] | [14] | [19] | [20]
inactive: all other assays above

CSC(=O)c1cccc2nnsc12
not listed: [7] | [18] | [19] | [20]
inactive: all other assays above

CCOC(=O)C(C)Oc1ccc(Oc2nc3ccc(Cl)cc3o2)cc1 (configuration not stated)
active: [15] 90.1 µM
not listed: [7] | [14] | [17] | [18] | [19]
inactive: all other assays above

c1ccc2[nH]c(-c3cscn3)nc2c1
not listed: [13] | [14] | [17] | [19] | [20]
inactive: all other assays above

CCCCOC(=O)[C@@H](C)Oc1ccc(Oc2ccc(C(F)(F)F)cn2)cc1
not listed: [7] | [17] | [20]
inactive: all other assays above

CCCCCCC(C)OC(=O)COc1nc(F)c(Cl)c(N)c1Cl (configuration not stated)
active: [1] 113 µM | [4] 100 µM | [5] 64 µM | [9] 116 µM
not listed: [7] | [17] | [18] | [19]
inactive: all other assays above

Oc1ccc(C(c2ccc(O)cc2)C(Cl)(Cl)Cl)cc1
active: [15] 33.4 µM
not listed: [7] | [18] | [19] | [20]
inactive: all other assays above

CCCOC(=O)NCCCN(C)C
not listed: [14] | [17] | [18] | [20]
inactive: all other assays above
